Source: PubChem BioAssay (EPA / NIEHS)
The source made the active and inactive calls. Rule for the calls: active = hit-call score of the fitted dose curve at least 0.9, where 1 is the maximum; inactive = score below 0.9.

What was measured:
Details in all cases: mRNA level, 48 h; actives raise or lower the signal
[1] = read-out: JUN Transcription Factor, JUN (gene 3725); assay: LTEA_HepaRG_JUN: Life Technologies and Expression Analysis (LTEA) Assay for JUN Transcription Factor using HepaRG (AID 2283513)
How it was run: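 HepaRG, 48 h exposure, 8-pt half-log series top 100 uM, 0.5% DMSO, duplicate. JUN mRNA by qRT-PCR (Fluidigm), housekeeping-normalized (ACTB/GAPDH/POLR2A); bidirectional curve fit vs DMSO baseline.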

[2] = read-out: Lipase C (LIPC), LIPC (gene 3990); assay: LTEA_HepaRG_LIPC: Life Technologies and Expression Analysis (LTEA) Assay for Lipase C (LIPC) using HepaRG (AID 2283514)
How it was run: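 LIPC expression was quantified by qRT-PCR against three housekeeping genes (ACTB, GAPDH, POLR2A). Differentiated human HepaRG cells received eight half-log doses (top 100 uM, 0.5% DMSO) in duplicate for 48 h; fitting bidirectional relative to DMSO.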

[3] = read-out: Lipoprotein lipase (LPL), LPL (gene 4023); assay: LTEA_HepaRG_LPL: Life Technologies and Expression Analysis (LTEA) Assay for Lipoprotein lipase (LPL) using HepaRG (AID 2283515)
How it was run: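 LPL transcript levels quantified by TaqMan qRT-PCR against three housekeeping genes after 48 h chemical treatment of HepaRG cells. Eight-point half-log series from 100 uM in 0.5% DMSO, tested in duplicate; bidirectional fitting versus vehicle.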

[4] = read-out: MicroRNA 122 (MIR122), gene 406906; assay: LTEA_HepaRG_MIR122: Life Technologies and Expression Analysis (LTEA) Assay for MicroRNA 122 (MIR122) using HepaRG (AID 2283516); note: the transcript read is the microRNA miR-122
How it was run: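 qRT-PCR read-out (TaqMan, Fluidigm array), normalized to three housekeeping genes; HepaRG cells dosed 48 h at 8 concentrations up to 100 uM in 0.5% DMSO, duplicate; gain or loss fitted against DMSO baseline.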

[5] = read-out: matrix metalloproteinase-10 (MMP10), MMP10 (gene 4319); assay: LTEA_HepaRG_MMP10: Life Technologies and Expression Analysis (LTEA) Assay for matrix metalloproteinase-10 (MMP10) using HepaRG (AID 2283517)
How it was run: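 Expression measured by TaqMan qRT-PCR with ACTB/GAPDH/POLR2A normalisation after 48 h chemical exposure of HepaRG cells. Eight half-log concentrations, top 100 uM, 0.5% DMSO vehicle, duplicates; gain or loss fitted against vehicle.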

MYC, MYC (gene 4609) = assay: LTEA_HepaRG_MYC: Life Technologies and Expression Analysis (LTEA) Assay for MYC using HepaRG (AID 2283518)
How it was run: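 MYC transcript changes, up or down relative to 0.5% DMSO, from TaqMan qRT-PCR normalized to three housekeeping genes. Human HepaRG cultures received chemicals for 48 h at eight half-log concentrations up to 100 uM, in duplicate.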

[6] = read-out: matrix metalloproteinase-3 (MMP3), MMP3 (gene 4314); assay: LTEA_HepaRG_MMP3: Life Technologies and Expression Analysis (LTEA) Assay for matrix metalloproteinase-3 (MMP3) using HepaRG (AID 2283519)
How it was run: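 Fluidigm-based TaqMan qRT-PCR, normalized to ACTB, GAPDH and POLR2A and fitted bidirectionally versus 0.5% DMSO, measured transcript levels. Treatment: duplicate 48 h exposures of HepaRG cells, ~100,000/well, to eight half-log concentrations topping at 100 uM.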

[7] = read-out: Paternally Expressed 10 (PEG10), PEG10 (gene 23089); assay: LTEA_HepaRG_PEG10: Life Technologies and Expression Analysis (LTEA) Assay for Paternally Expressed 10 (PEG10) using HepaRG (AID 2283520);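 for AC50: PEG10 transcript by qRT-PCR normalised to ACTB GAPDH and POLR2A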
How it was run: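 qRT-PCR read-out: PEG10 mRNA normalised to three housekeeping genes, fitted bidirectionally against 0.5% DMSO vehicle. HepaRG cells received test chemicals for 48 h in serum-free induction medium, 8 points, top 100 uM, half-log steps.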

[8] = read-out: Nuclear factor NF-kappa-B p105 subunit (Homo sapiens) (UniProt P19838); assay: LTEA_HepaRG_NFKB1: Life Technologies and Expression Analysis (LTEA) Assay for Nuclear Factor Kappa B Subunit 1 (NFKB1) using HepaRG (AID 2283521);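 note: differentiated human HepaRG liver cells in serum-free induction medium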
How it was run: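 NFKB1 transcript was measured by TaqMan qRT-PCR on Fluidigm arrays, normalised to three housekeeping genes and fitted in both directions against 0.5% DMSO. HepaRG cells were dosed in duplicate for 48 h in serum-free induction medium, eight half-log steps from 100 uM.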

[9] = read-out: Protein phosphatase 2A (PPP2R4), PTPA (gene 5524); assay: LTEA_HepaRG_PPP2R4: Life Technologies and Expression Analysis (LTEA) Assay for Protein phosphatase 2A (PPP2R4) using HepaRG (AID 2283522)
How it was run: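 HepaRG, 48 h exposure, 8-pt half-log series from 100 uM, 0.5% DMSO vehicle, duplicates. Readout: PPP2R4 mRNA, Fluidigm qRT-PCR, housekeeping-normalized. Bidirectional curve fit vs DMSO baseline.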

[10] = read-out: Phosphatase and tensin (PTEN), PTEN (gene 5728); assay: LTEA_HepaRG_PTEN: Life Technologies and Expression Analysis (LTEA) Assay for Phosphatase and tensin (PTEN) using HepaRG (AID 2283523)
How it was run: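 Read-out: TaqMan qRT-PCR of PTEN transcript, normalized to three housekeeping genes, fitted in both directions against 0.5% DMSO. Differentiated human HepaRG cultures received chemicals for 48 h, eight-point half-log series topping at 100 uM.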

[11] = read-out: solute carrier (SLC22A1), SLC22A1 (gene 6580); assay: LTEA_HepaRG_SLC22A1: Life Technologies and Expression Analysis (LTEA) Assay for solute carrier (SLC22A1) using HepaRG (AID 2283524);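 for AC50: differentiated human HepaRG liver cells in serum-free induction medium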
How it was run: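 Transcript level of SLC22A1 quantified by qRT-PCR (normalized to three housekeeping genes) after 48 h chemical exposure of HepaRG cells, eight concentrations up to 100 µM, half-log steps, 0.5% DMSO vehicle. Gain or loss relative to DMSO fitted bidirectionally.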

[12] = read-out: Pyruvate Dehydrogenase Kinase 4 (PDK4), PDK4 (gene 5166); assay: LTEA_HepaRG_PDK4: Life Technologies and Expression Analysis (LTEA) Assay for Pyruvate Dehydrogenase Kinase 4 (PDK4) using HepaRG (AID 2283525)
How it was run: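 Readout is qRT-PCR of PDK4 transcript, normalized to three housekeeping genes, with bidirectional fitting against 0.5% DMSO vehicle. Differentiated HepaRG cells were treated 48 h in serum-free induction medium, duplicate wells, eight-point half-log series topping at 100 uM.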

[13] = read-out: NAD(P)H dehydrogenase [quinone] 1 (NQO1), NQO1 (gene 1728); assay: LTEA_HepaRG_NQO1: Life Technologies and Expression Analysis (LTEA) Assay for NAD(P)H dehydrogenase [quinone] 1 (NQO1) using HepaRG (AID 2283526)
How it was run: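 qRT-PCR read-out (Fluidigm TaqMan), normalized to three housekeeping genes, after 48 h chemical exposure of HepaRG cells. Concentrations: eight points, top 100 uM, half-log steps, 0.5% DMSO vehicle. Gain or loss of signal fitted relative to DMSO.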

[14] = read-out: Nuclear factor erythroid 2-related factor 2 (Homo sapiens) (UniProt Q16236); assay: LTEA_HepaRG_NFE2L2: Life Technologies and Expression Analysis (LTEA) Assay for Nuclear factor erythroid 2-related factor 2 (NFE2L2) Transcription Factor using HepaRG (AID 2283527)
How it was run: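 NFE2L2 transcript level was read by qRT-PCR (housekeeping ACTB/GAPDH/POLR2A normalisation) after 48 h chemical treatment of HepaRG in serum-free induction medium. Duplicate 8-point half-log curves, top 100 uM, 0.5% DMSO vehicle; up- or down-regulation fitted against vehicle.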

[15] = read-out: succinate dehydrogenase complex iron sulfur subunit B (SDHB), SDHB (gene 6390); assay: LTEA_HepaRG_SDHB: Life Technologies and Expression Analysis (LTEA) Assay for succinate dehydrogenase complex iron sulfur subunit B (SDHB) using HepaRG (AID 2283528)
How it was run: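 SDHB transcript level read by TaqMan qRT-PCR, housekeeping-normalised (ACTB, GAPDH, POLR2A), after 48 h chemical treatment of plated HepaRG cells; eight concentrations top 100 uM, half-log steps, 0.5% DMSO, duplicates; fitted both directions against DMSO.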

[16] = read-out: Signal transducer and activator of transcription 3 (Homo sapiens) (UniProt P40763); assay: LTEA_HepaRG_STAT3: Life Technologies and Expression Analysis (LTEA) Assay for Signal transducer and activator of transcription (STAT3) using HepaRG (AID 2283529)
How it was run: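 STAT3 transcript quantified by qRT-PCR against three housekeeping genes (ACTB, GAPDH, POLR2A), fitted both directions relative to DMSO. HepaRG cultures exposed 48 h to eight half-log concentrations, top 100 uM, 0.5% DMSO, serum-free induction medium.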

[17] = read-out: solute carrier (SLCO1B1), SLCO1B1 (gene 10599); assay: LTEA_HepaRG_SLCO1B1: Life Technologies and Expression Analysis (LTEA) Assay for solute carrier (SLCO1B1) using HepaRG (AID 2283530)
How it was run: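 SLCO1B1 transcript levels were quantified by TaqMan qRT-PCR using three housekeeping genes for normalization. This followed 48 h chemical exposure (100 uM top, half-log, 8 points, 0.5% DMSO) of HepaRG liver cells, with gain or loss fitted relative to DMSO.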

[18] = read-out: sulfotransferase 2A1 (SULT2A1), SULT2A1 (gene 6822); assay: LTEA_HepaRG_SULT2A1: Life Technologies and Expression Analysis (LTEA) Assay for sulfotransferase 2A1 (SULT2A1) using HepaRG (AID 2283531)
How it was run: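 Expression change of SULT2A1, by qRT-PCR with three housekeeping-gene normalization, was scored bidirectionally versus DMSO. Cells: differentiated HepaRG, dosed in duplicate for 48 h across 8 points, highest 100 µM, half-log dilution, 0.5% DMSO.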

[19] = read-out: Transforming Growth Factor (TGFA), TGFA (gene 7039); assay: LTEA_HepaRG_TGFA: Life Technologies and Expression Analysis (LTEA) Assay for Transforming Growth Factor (TGFA) using HepaRG (AID 2283532)
How it was run: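 TGFA transcript quantified by qRT-PCR (Fluidigm arrays) against three housekeeping genes, after 48 hours chemical treatment of HepaRG cells. Top concentration 100 uM with half-log dilutions, 8 points, duplicates, 0.5% DMSO.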

Measured: AC50

Signal transducer and activator of transcription 3 (Homo sapiens), sequence (P40763 whole entry, looked up): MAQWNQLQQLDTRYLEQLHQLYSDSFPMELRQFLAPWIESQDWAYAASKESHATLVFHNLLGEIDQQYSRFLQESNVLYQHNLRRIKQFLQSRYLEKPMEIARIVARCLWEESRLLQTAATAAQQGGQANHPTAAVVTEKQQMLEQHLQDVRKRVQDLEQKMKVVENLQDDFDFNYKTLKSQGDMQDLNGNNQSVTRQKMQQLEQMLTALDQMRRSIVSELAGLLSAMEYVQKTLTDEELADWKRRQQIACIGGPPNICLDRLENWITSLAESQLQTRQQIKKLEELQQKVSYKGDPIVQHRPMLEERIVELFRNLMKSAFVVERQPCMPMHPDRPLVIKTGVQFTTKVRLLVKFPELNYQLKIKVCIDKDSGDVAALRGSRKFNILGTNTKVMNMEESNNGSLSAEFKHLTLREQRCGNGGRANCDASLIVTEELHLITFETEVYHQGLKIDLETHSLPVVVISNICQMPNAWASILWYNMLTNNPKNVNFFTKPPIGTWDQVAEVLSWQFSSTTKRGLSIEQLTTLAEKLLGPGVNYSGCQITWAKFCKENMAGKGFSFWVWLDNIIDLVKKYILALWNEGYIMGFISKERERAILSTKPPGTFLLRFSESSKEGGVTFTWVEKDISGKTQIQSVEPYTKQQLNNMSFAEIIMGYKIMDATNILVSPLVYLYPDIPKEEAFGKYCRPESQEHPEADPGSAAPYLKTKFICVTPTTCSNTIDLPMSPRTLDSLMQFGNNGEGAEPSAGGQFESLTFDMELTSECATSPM
Nuclear factor erythroid 2-related factor 2 (Homo sapiens), sequence (Q16236 whole entry, looked up): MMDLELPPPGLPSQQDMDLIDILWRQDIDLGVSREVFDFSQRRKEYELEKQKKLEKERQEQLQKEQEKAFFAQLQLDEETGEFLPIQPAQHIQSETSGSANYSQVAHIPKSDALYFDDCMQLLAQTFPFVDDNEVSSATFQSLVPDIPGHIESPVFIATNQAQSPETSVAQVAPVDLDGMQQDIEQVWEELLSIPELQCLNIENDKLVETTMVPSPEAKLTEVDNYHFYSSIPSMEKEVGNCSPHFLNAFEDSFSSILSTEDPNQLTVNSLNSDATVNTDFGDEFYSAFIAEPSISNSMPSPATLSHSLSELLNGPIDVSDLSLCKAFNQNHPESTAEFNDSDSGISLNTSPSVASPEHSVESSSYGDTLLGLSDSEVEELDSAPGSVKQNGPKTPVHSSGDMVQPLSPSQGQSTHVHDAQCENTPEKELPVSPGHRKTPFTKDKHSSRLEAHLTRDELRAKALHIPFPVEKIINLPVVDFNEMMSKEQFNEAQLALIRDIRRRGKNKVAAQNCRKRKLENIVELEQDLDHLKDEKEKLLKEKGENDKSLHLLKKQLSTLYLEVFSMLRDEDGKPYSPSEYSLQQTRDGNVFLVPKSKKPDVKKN
Nuclear factor NF-kappa-B p105 subunit (Homo sapiens), sequence (P19838 whole entry, looked up): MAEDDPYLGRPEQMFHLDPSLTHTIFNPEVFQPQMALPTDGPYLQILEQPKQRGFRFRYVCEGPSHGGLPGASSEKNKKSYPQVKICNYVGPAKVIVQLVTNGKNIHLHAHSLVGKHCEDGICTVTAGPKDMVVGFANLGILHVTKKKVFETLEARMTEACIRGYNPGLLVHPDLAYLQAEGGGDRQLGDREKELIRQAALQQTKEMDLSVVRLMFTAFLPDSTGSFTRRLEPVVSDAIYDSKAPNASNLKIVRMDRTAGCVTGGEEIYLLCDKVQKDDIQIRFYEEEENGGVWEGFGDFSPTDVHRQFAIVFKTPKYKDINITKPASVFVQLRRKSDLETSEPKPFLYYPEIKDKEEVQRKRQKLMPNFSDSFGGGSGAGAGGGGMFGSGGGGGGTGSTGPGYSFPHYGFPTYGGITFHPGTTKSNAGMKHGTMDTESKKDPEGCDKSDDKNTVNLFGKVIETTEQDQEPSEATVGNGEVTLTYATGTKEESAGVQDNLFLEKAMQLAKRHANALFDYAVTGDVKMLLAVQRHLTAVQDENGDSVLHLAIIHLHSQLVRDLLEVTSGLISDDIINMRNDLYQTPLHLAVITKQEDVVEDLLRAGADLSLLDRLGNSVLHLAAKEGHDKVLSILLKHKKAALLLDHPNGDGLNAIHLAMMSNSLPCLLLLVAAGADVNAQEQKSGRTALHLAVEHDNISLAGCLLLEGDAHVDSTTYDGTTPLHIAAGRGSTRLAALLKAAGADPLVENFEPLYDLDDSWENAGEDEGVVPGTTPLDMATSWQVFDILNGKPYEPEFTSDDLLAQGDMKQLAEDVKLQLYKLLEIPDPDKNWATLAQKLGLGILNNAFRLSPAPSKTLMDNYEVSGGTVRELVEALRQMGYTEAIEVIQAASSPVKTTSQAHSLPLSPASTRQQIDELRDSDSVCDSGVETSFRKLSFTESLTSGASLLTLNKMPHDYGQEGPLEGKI

Cc1nc(-c2ccccn2)ncc1C(=O)Nn1cc(C)c2cc(F)ccc21
inactive: [1] | [3] | [5] | MYC, MYC (gene 4609) | [6] | [8] | [9] | [10] | [12] | [13] | [14] | [15] | [16] | [17] | [18] | [19]
active: [2] 50000 nM | [4] 50000 nM | [7] 34200 nM | [11] 77700 nM

O=S(=O)(O)c1ccc(N=Nc2c(O)ccc3cc(S(=O)(=O)O)ccc23)cc1
inactive: [1] | [2] | [3] | [4] | [5] | MYC, MYC (gene 4609) | [6] | [7] | [8] | [9] | [10] | [11] | [12] | [13] | [14] | [15] | [16] | [17] | [18] | [19]

CCCCOC(=O)c1ccccc1
inactive: [1] | [2] | [3] | [4] | [5] | MYC, MYC (gene 4609) | [6] | [7] | [8] | [9] | [10] | [11] | [12] | [13] | [14] | [15] | [16] | [17] | [18] | [19]

CCn1nc(C)c2c1C(=O)NCC(c1ccc(O)cc1)=N2
inactive: [1] | [2] | [3] | [4] | [5] | MYC, MYC (gene 4609) | [6] | [7] | [8] | [9] | [10] | [11] | [12] | [13] | [14] | [15] | [16] | [17] | [18] | [19]

O=C(NO)C1(NS(=O)(=O)c2ccc(Oc3ccc(F)cc3)cc2)CCOCC1
inactive: [1] | [2] | [4] | [5] | [6] | [8] | [9] | [10] | [13] | [14] | [15] | [16] | [17] | [18] | [19]
active: [3] 76600 nM | MYC, MYC (gene 4609) 78500 nM | [7] 68400 nM | [11] 80700 nM | [12] 80000 nM

COc1cc2c(c(OC)c1OC)-c1ccc(OC)c(=O)cc1[C@@H](NC(C)=O)CC2
inactive: [1] | [8] | [9] | [10] | [14] | [16]
active: [2] 301 nM | [3] 96 nM | [4] 113 nM | [5] 14.7 nM | MYC, MYC (gene 4609) 144 nM | [6] 152 nM | [7] 112 nM | [11] 105 nM | [12] 62.6 nM | [13] 148 nM | [15] 138 nM | [17] 136 nM | [18] 181 nM | [19] 87.1 nM
